# Measured values: PubChem BioAssay AID2283174 (EPA ToxCast)
# Active and inactive are the calls of the source. The calls were made as follows: active = hit-call score of the fitted dose curve at least 0.9, where 1 is the maximum; inactive = score below 0.9.
# Biological target: human Mitogen-Activated Protein Kinase 11 (MAPK 11), MAPK11 (gene 5600) (UniProt Q15759)
# Experiment: NVS_ENZ_hMAPK11: NovaScreen (NVS) Enzymatic Assay for human Mitogen-Activated Protein Kinase 11 (MAPK 11)
# Description: NVS_ENZ_hMAPK11 is a biochemical, single-readout assay that uses extracted gene-proteins in a cell-free assay. Measurements were taken 0 hour after chemical dosing in a 384-well plate.NVS_ENZ_hMAPK11 is one of one assay component(s) measured or calculated from the NVS_ENZ_hMAPK11 assay. It is designed to make measurements of enzyme activity, a form of enzyme reporter, as detected with fluorescence intensity signals by Fluorescence and electrophoretic mobility shift technology.Data from the assay component NVS_ENZ_hMAPK11 was analyzed into 1 assay endpoint. This assay endpoint, NVS_ENZ_hMAPK11, was analyzed in the positive analysis fitting direction relative to DMSO as the negative control and baseline of activity. Using a type of enzyme reporter, loss-of-signal activity can be used to understand changes in the enzymatic activity as they relate to the gene MAPK11. Furthermore, this assay endpoint can be referred to as a primary readout, because this assay has produced multiple assay endpoints where this one serves a enzymatic activity function. To generalize the intended target to other relatable targets, this assay endpoint is annotated to the kinase intended target family, where the subfamily is serine/threonine kinase.
# Binding assays used specific radioligands (tritiated, iodinated) with non-radioactive competitive displacement ligands in agonist or antagonist protocols (as indicated) and various reference compounds and inhibitors to titrate specific binding to receptors and transporters. Most enzyme assays (CYPs, kinases, phosphatases, proteases, HDACs) used recombinant protein and specific substrates (fluorescence mostly, some colorimetric and radioactive) and inhibitors, followed by a biochemical separation of substrate and product. All assays for the biochemical HTS were initially run in duplicate at a single concentration (10 uM for CYP450 assays and 25 uM for all others). Assay-chemical combinations meeting a pre-defined threshold (e.g., 30% inhibition and other criteria defined below) were then run in singleton concentration-response format with maximum concentration of 20 uM for CYPs and 50 uM for all others. Each assay was run with positive and negative controls, and concurrent controls on every plate. The follow-up (secondary) screen tested active chemical-pairs in concentration series, as well as a few additional assays not tested in the primary screen, some selected negative inactives, and several cases re-run in the concentration series for confirmatory purposes.
# Chain of human Mitogen-Activated Protein Kinase 11 (MAPK 11), MAPK11 (gene 5600) (Q15759 whole entry, looked up): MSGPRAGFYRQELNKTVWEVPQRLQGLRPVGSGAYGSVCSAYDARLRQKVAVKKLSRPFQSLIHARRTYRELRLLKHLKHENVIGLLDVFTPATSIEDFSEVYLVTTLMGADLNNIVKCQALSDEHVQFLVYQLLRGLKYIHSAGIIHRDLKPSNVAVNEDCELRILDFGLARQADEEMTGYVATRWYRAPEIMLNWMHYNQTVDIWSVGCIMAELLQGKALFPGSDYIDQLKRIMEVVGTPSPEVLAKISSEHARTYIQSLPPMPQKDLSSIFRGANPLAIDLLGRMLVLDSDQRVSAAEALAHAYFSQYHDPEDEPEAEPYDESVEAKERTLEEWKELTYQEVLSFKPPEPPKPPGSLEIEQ
SMILES,AC50,outcome
S=C([S-])NCCNC(=S)[S-].[Mn+2],24.4 µM (active),
S=C(S)NCCNC(=S)S.[Mn+2].[S-]C([S-])=NCCN=C([S-])[S-].[Zn+2],16.6 µM (active),
CCCCC(CC)COC(=O)c1ccccc1C(=O)O (stereo unspecified),,inactive
CC(C)(c1ccc(O)cc1)c1ccc(O)cc1,,inactive
C#CCOC(=O)[C@@H](C)Oc1ccc(Oc2ncc(Cl)cc2F)cc1,,inactive
COCCO,,inactive
